Laboratory results as given in PubChem BioAssay AID1345082 (National Center for Advancing Translational Sciences (NCATS), 2018).
Screen size: about 94,000 compounds; about 4,000 (4.3%) were called active. About 29% were inconclusive and are not listed. Shown is part of a subset that was picked to be rich in actives. A number with no mark means an inactive call. The call rests on the fitted dose curve; in most records, active means well fitted inhibition curve with a large enough effect; inconclusive means small, poorly fitted or top-dose-only effect; inactive means no such curve, though single readings can be large or run the other way.

experiment: Cytotoxic Profiling in NIH 3T3 Cell Line of Diverse Libraries Using Quantitative High-Throughput Screening; settings: NIH 3T3 viability, CellTiter-Glo ATP luminescence, 48-72 h; series mostly up to 96.7 µM; activity change, negative = cytotoxicity: at the top concentration; further: nearly all actives have a fitted effect of over 55% in size
Description: Cell-based phenotypic screening is a commonly used approach to discover biological pathways, novel drug targets, chemical probes and high-quality hit-to-lead molecules. Many hits identified from high-throughput screening campaign are ruled out through a series of follow-up potency, selectivity/specificity, and cytotoxicity assays. Prioritization of molecules with little or no cytotoxicity for a more in-depth downstream evaluation influence the future direction of projects, so cytotoxicity profiling of the screening libraries at early stage is essential for increasing the likelihood of candidate success. In this study, we analyzed results from a cell-based cytotoxicity screening campaign, comprising nearly 10,000 compounds in NCATS annotated libraries, and over 100,000 compounds in a diversity library, evaluated in four normal cell lines (HEK 293, NIH 3T3, CRL-7250 and HaCat) and a cancer cell line (KB 3-1, a HeLa subline) with overall screening outcomes, hit rates, pan-activity and selectivity. For the annotated library, we also examined the primary targets and mechanistic pathways regularly associated with cell death. To our knowledge, this is the first study to use high-throughput screening to profile large libraries for cytotoxicity assessment in both normal and cancer cell lines. In summary, the results generated here constitutes a valuable resource for the scientific community and provides insight on identifying cytotoxic compounds with particular mechanisms of action, and prioritizing compounds with suitable cytotoxicity profile for further evaluation.
NIH 3T3 cells were seeded into white 1536-well plates using a Multidrop Combi peristaltic dispenser (ThermoFisher, Waltham, MA) at a density of 400 cells/well in 5 uL of medium respectively. A pintool (Kalypsys) was used to transfer 23 nL of compound solution to the 1536-well assay plates. After 48 or 72 hr incubation at 37 degree Celsius, 5% CO2 and 95% humidity, 2.5 uL of CellTiter-Glo (Promega) was dispensed into each well using a dispenser (Aspect Automation, St. Paul, MN) with solenoid valves (Lee Valves, Westbrook CT). Plates were left at room temperature for 10 min before imaging the ATP-coupled luminescence using a ViewLux microplate imager (PerkinElmer, Waltham, MA).
On the % scale 0 is the no-effect control and ±100 the full control effect; potency means the concentration at half of the fitted maximal effect.

| Structure (SMILES) | activity change, negative = cytotoxicity | Potency | outcome |
| --- | --- | --- | --- |
| CC(C)N1CC2CCC(C1)N2C(=O)N1CCCC1 | 0.693% [at 138 µM] | – | – |
| CN(C)[C@@H]1CN(C(=O)Cc2ccc(F)cc2)C[C@H]1CO | 1.09% | – | – |
| O=C(O)COCC(=O)N1C[C@@H]2C[C@H](C1)c1c(-c3ccc4ccccc4c3)ccc(=O)n1C2 | 0.104% [at 174 µM] | – | – |
| O=C1NC2(Cc3ccccc31)CN(Cc1ccncc1)C2 | -1.85% [at 138 µM] | – | – |
| COc1ccccc1-c1cc([C@H]2CN3CC[C@H]2C[C@@H]3CNC(C)=O)n(C)n1 | – | – | inactive [at 174 µM] |
| CCCNC(=O)OC[C@H]1C[C@@H]2CCN1C[C@@H]2c1cc(-c2ccc(OC)c(OC)c2)nn1C | -28.8% | – | – |
| COc1ccc([C@@H]2CN(C(=O)c3c(C)noc3C)[C@@H]3C4CCN(CC4)[C@@H]32)cc1 | -2.69% | – | – |
| CCCSc1ncc(CN2CC[C@H]3CNC[C@H]32)cn1 | -19.6% | – | – |
| Cc1ccc(S(=O)(=O)NC[C@H]2C[C@@H]3CCN2C[C@@H]3CN2CCN(c3ncccn3)CC2)cc1 | -13.2% | – | – |
| Cn1cccc1CN1CCC2(COc3ccncc3[S+](=O)([O-])N2)C1 (stereo not given) | -1.63% | – | – |
| COc1cc2c(cc1OC1CCCC1)NC(=O)C21CCN(C(=O)c2ccnn2C)CC1 | -19.9% [at 138 µM] | – | – |
| COc1cc2c(cc1-c1ccncc1)NC(=O)C21CCN(C(C)=O)CC1 | – | 28.2 µM (active) | – |
| CC1=NOC2(CCN(Cc3cncs3)C2)C1 (stereo not given) | – | – | inactive [at 138 µM] |
| Cc1nc(-c2ccccc2)cc([C@H]2CN3CC[C@H]2C[C@@H]3CNC2CCN(C)CC2)n1 | – | 56.2 µM (active) | – |
| COc1ccc(-c2cc([C@H]3CN4CC[C@H]3C[C@@H]4CNC(=O)c3ccccc3)n(C)n2)cc1OC | -22.8% | – | – |
| O=C1NC2(Cc3ccccc31)CN(CC1CC1)C2 | 0.241% [at 174 µM] | – | – |
| FC(F)(F)CN1C2CCC1CN(c1ccc(Cl)nn1)C2 | 1.46% | – | – |
| CCOC(=O)[C@H]1CN(C(=O)N2CCOCC2)[C@]2(C)C(=O)N(CC(=O)N(C)C)c3ccccc3[C@H]12 | -22.1% [at 46.1 µM] | – | – |

| Structure (SMILES) | activity change, negative = cytotoxicity | Potency | outcome |
| --- | --- | --- | --- |
| O=C([C@H]1CN2CCC1C[C@@H]2Cn1cc(-c2ccccc2)nn1)N1CCOCC1 (stereo not given in full) | 1.2% [at 174 µM] | – | – |
| O=[S+]1([O-])NCC2(CCN(Cc3cccnc3)C2)Oc2ncccc21 (stereo not given) | – | – | inactive |
| Cc1nc(-c2ccccc2)cc([C@H]2CN3CC[C@H]2C[C@@H]3CNC2CCOCC2)n1 | – | 31.6 µM (active) | – |
| CCNC(=O)N1CC2CN(C(C)C)CC(C1)O2 | -0.941% | – | – |
| CN(C)C(=O)[C@H]1CN2CCC1C[C@@H]2Cn1cc(-c2ccc(-c3ccccc3)cc2)nn1 (stereo not given in full) | -19.8% [at 174 µM] | – | – |
| Cn1nc(-c2cccs2)cc1[C@H]1CN2CC[C@H]1C[C@@H]2CNC(=O)CCCC(=O)O | – | – | inactive [at 174 µM] |
| Cn1nc(-c2cccs2)cc1[C@H]1CN2CC[C@H]1C[C@@H]2CNC(=O)Nc1ccccc1 | – | 100 µM (active) | – |
| Cn1cc(CN2CCN(C(=O)COc3ccc(F)cc3)CC2)ccc1=O | -12.8% | – | – |
| O=C(Cc1ccc(F)cc1)N1CCN(C2CCN(Cc3cccnc3)C2=O)CC1 (stereo not given) | -13.6% | – | – |
| CCC(=O)N1CCC2(CC1)c1nccn1-c1ccccc1CN2CC(C)C | -8.23% | – | – |
| CCCCc1cn(C[C@H]2CC3CCN2C[C@@H]3C(=O)NCc2ccccc2)nn1 (stereo not given in full) | -15.6% [at 174 µM] | – | – |
| COc1cc2c(cc1OCc1ccccc1)NC(=O)C21CCN(CCC(C)C)CC1 | – | 89.1 µM (active) | – |
| COc1ccc(C(=O)NC[C@H]2C[C@@H]3CCN2C[C@@H]3c2cc(-c3ccccc3)nn2C)cc1 | – | 89.1 µM (active) | – |
| CC1=NOC2(CCN(Cc3c[nH]c4ccccc34)CC2)C1 | – | – | inactive [at 138 µM] |
| Cc1ccc(C(=O)N2CCC3(CC2)c2nccn2-c2ccccc2CN3C)cc1C | -2.76% | – | – |
| COc1ccc(-c2cn(C[C@H]3C[C@@H]4CCN3C[C@@H]4C(=O)NCc3ccccc3)nn2)cc1 | -24.5% [at 174 µM] | – | – |
| COc1cc2c(cc1OCc1ccccc1)NC(=O)C21CCN(C(=O)C(C)C)CC1 | – | 14.1 µM (active) | – |
